Assay outcomes as filed in PubChem.
Vaccinia mCherry: qHTS for Stage-Specific Inhibitors of Vaccinia Orthopoxvirus: mCherry Reporter Primary qHTS | Vaccinia virus mCherry reporter infection, fluorescence | Potency, µM (series often up to 36.5 µM), usual class: inhibitors | hit rate 0.63% among 310,000 | AID 720579, 2013; calls by dose curve; tested in A549 cells; further: nearly all actives have a fitted effect of over 35% in size
NS1 inh: qHTS Assay for Inhibitors of Influenza NS1 Protein Function; Potency, µM (series often up to 46.1 µM); hit rate 0.4% among 270,000; AID 2326, 2010; calls by dose curve; further: actives are rising curves; nearly all actives have a fitted effect of over 50% in size
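A cell-based growth assay was used: compounds that relieve NS1-induced slow growth of budding yeast raise OD600. Assay medium was yeast nitrogen base with ammonium sulphate and -URA supplement, pH 6.0, with 2% galactose.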
HCV inh: qHTS Assay for Inhibitors of Hepatitis C Virus (HCV); Potency, µM (titrated, usually from 41.8 µM), usual class: inhibitors; hit rate 3.4% among 340,000; Huh7.5.1 HCVcc-Cre infection, luciferase reporter, 44 h
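Luciferase read-out (15 sec integration) after a 15 min room-temperature substrate step quantifies HCVcc-Cre infection. Cells, 1,000 per well, had compound added 4 h post-plating, then virus at ~0.5 moi, and were cultured 44 h.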
VACV Venus inh: qHTS for Stage-Specific Inhibitors of Vaccinia Orthopoxvirus: Venus Reporter Primary qHTS; Vaccinia virus Venus reporter expression, fluorescence; Potency, µM (highest dose often 36.5 µM), actives largely listed as inhibitors; hit rate 0.46% among 330,000; calls by dose curve; tested in A549 cells; further: nearly all actives have a fitted effect of over 30% in size
Pf growth 48h: Primary qHTS for delayed death inhibitors of the malarial parasite plastid, 48 hour incubation; P. falciparum luciferase growth in erythrocytes, 48 h; Potency, µM (series often up to 28.7 µM), hits mostly inhibitors; hit rate 5.9% among 310,000; AID 504832, 2011
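Luciferase-expressing P. falciparum in infected erythrocytes (2% hematocrit, 0.1% parasitemia final) in RPMI 1640/0.5% Albumax were exposed to compound for 48 hours at 37 C, 5% CO2; growth read as luminescence.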
Pf growth 96h: Primary qHTS for delayed death inhibitors of the malarial parasite plastid, 96 hour incubation; P. falciparum luciferase reporter growth, 96 h; Potency, µM (series often up to 28.7 µM), actives largely listed as inhibitors; hit rate 6.9% among 320,000; AID 504834, 2011
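Plates of compound plus infected erythrocytes (2% hematocrit, 0.05% parasitemia final) incubate 96 hours, 37 C, 5% CO2. Detection reagent added; reduced luminescence from the parasites' luciferase reporter flags inhibition.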
Large screens that a line does not name were inactive. This is a sample that favours compounds with a hit; in the whole collection about 11% have one here. Unless noted, the call rests on the fitted dose curve; in most records, active means well fitted inhibition curve with a large enough effect; inconclusive means small, poorly fitted or top-dose-only effect, or another doubt; inactive means no such curve, though single readings can be large or run the other way.

Cc1ccc(Cn2c(=N)c(C(=O)NCCN3CCOCC3)cc3c(=O)n4ccccc4nc32)cc1	HCV inh inconclusive, Pf growth 48h inconclusive, Pf growth 96h inconclusive (no result: Vaccinia mCherry, VACV Venus inh)
CCN(c1ccccc1)S(=O)(=O)c1ccc2c(c1)CC(C)N2C(=O)C1CC1 (stereo not given)	HCV inh inconclusive, Pf growth 48h inconclusive, Pf growth 96h 4.1µM
Nc1nc2n(n1)C(c1cccs1)CC(c1ccc(Br)cc1)N2 (stereo not given)	none (no result: Vaccinia mCherry, VACV Venus inh)
O=C(CSc1nnc(CNC(=O)c2cccs2)o1)Nc1ccc(Cl)cc1	Pf growth 96h 10µM
COc1cc(OC)cc(-c2cc(N)n(S(=O)(=O)Cc3ccccc3)n2)c1	Pf growth 96h 8.28µM (no result: Pf growth 48h)
CSCCC(NC(=O)c1ccccc1)C(=O)O (stereo not given)	none (no result: NS1 inh)
CCOc1ccccc1CN1CCN(S(=O)(=O)CC)CC1	none
CS(=O)(=O)c1ccc(C2=C(c3ccccc3)C(=O)OC2)cc1	HCV inh 7.1µM (no result: NS1 inh)
Cc1sc2nc(C(C)C)nc(SCC(=O)N3CCN(C(=O)c4ccco4)CC3)c2c1C	HCV inh 11µM, Pf growth 48h 13µM
Cc1ccc(-n2nnc3c(=O)n(CC(=O)N4CCC(C)CC4)cnc32)cc1	Pf growth 96h 4.1µM
CCOc1ccc(OCC)c(NC(=O)C2CCCN(S(=O)(=O)c3c(C)n[nH]c3C)C2)c1 (stereo not given)	HCV inh inconclusive, Pf growth 96h inconclusive (no result: Pf growth 48h)
Cc1cn(-c2ccccc2)c(C)c1/C=N\Nc1nc(N2CCOCC2)nc(N2CCOCC2)n1	Pf growth 48h 8.3µM
Cc1cccc(NC(=O)N2CCN(C(=O)c3nsc4ccccc34)CC2)c1C	none (no result: NS1 inh, HCV inh, Pf growth 48h, Pf growth 96h)
C[C@@]12C(=O)Nc3ccc(Cl)cc3C(=O)N1[C@H]1c3ccccc3OC[C@@H]1[C@@H]2c1ccccc1	HCV inh inconclusive, VACV Venus inh inconclusive, Pf growth 48h 13µM, Pf growth 96h 10µM (no result: NS1 inh)
O=C(Nc1nc(-c2ccc(F)c(F)c2)cs1)c1ccc(OCC2CCCO2)cc1 (stereo not given)	HCV inh inconclusive
CCCCCCCCCC(=O)O	none (no result: NS1 inh, Pf growth 48h, Pf growth 96h)
Cc1ccc(C(=O)CSc2nn3c(=O)c(C(C)(C)C)nnc3s2)cc1	Pf growth 96h inconclusive
CC1(C)Cc2c(cnn2-c2ccc(F)cc2)C(NC(=O)c2ccoc2)C1 (stereo not given)	Pf growth 96h inconclusive
Cc1cc(=O)oc2cc(OCC(=O)N3CC(=O)Nc4ccccc43)c(Cl)cc12	Pf growth 48h 13.1µM, Pf growth 96h inconclusive (no result: Vaccinia mCherry, NS1 inh, VACV Venus inh)
C=CCNCCCOc1ccc(Cl)cc1C(C)(C)C	HCV inh inconclusive, Pf growth 48h inconclusive, Pf growth 96h inconclusive
CCC(CO)Oc1cc(NCc2ccccc2OC)c2ncn(C(C)C)c2c1 (stereo not given)	none (no result: NS1 inh, Pf growth 48h, Pf growth 96h)
CCOc1cc(/C=C2/NC(=O)N(Cc3ccccc3F)C2=O)ccc1O	HCV inh 10µM, Pf growth 48h inconclusive, Pf growth 96h inconclusive (no result: Vaccinia mCherry)
COc1ccc(/C=C2\SC(=O)N(CCNC(=O)Cc3coc4cc(C)ccc34)C2=O)cc1OC	NS1 inh inconclusive, HCV inh 12.6µM, Pf growth 48h inconclusive, Pf growth 96h 7.38µM (no result: Vaccinia mCherry, VACV Venus inh)
COC(=O)c1ccc(NC(=S)NC(=O)c2c(-c3ccccc3)noc2C)cc1	Pf growth 48h inconclusive
Cc1cc(C)cc(NC(=O)CSc2nnc(CNC(=O)c3cccs3)o2)c1	none
c1ccc(N2CCN(c3nnc(Cc4cccnc4)c4ccccc34)CC2)nc1	HCV inh inconclusive, Pf growth 48h 7.38µM (no result: Vaccinia mCherry, VACV Venus inh)
O=S(=O)(c1ccccc1)N1N=C(c2ccccc2)CC1c1ccccc1 (stereo not given)	Pf growth 48h inconclusive, Pf growth 96h inconclusive
CCN=c1sc2ccccc2n1CC(O)COc1ccccc1 (stereo not given)	HCV inh 13µM, Pf growth 48h inconclusive (no result: Vaccinia mCherry, Pf growth 96h)
COc1cc(CN2C[C@@H](CO)O[C@@H](n3cnc4c(N(C)C(C)C)ncnc43)C2)cc(OC)c1OC	none (no result: NS1 inh, HCV inh, Pf growth 48h, Pf growth 96h)
Cc1ccc(-n2ncc3c(SCc4cccnc4)ncnc32)c(C)c1	HCV inh 11µM, Pf growth 48h inconclusive, Pf growth 96h inconclusive (no result: NS1 inh)
COc1ccc(CC(=O)Nc2cccc(S(=O)(=O)N3CCOCC3)c2)cc1OC	HCV inh 3.55µM, Pf growth 96h inconclusive (no result: Vaccinia mCherry, NS1 inh, VACV Venus inh)
CC1=NN(C(=O)c2ccccc2Br)C(O)(c2ccc(Cl)cc2)C1 (stereo not given)	Pf growth 96h inconclusive (no result: Vaccinia mCherry, VACV Venus inh)
Cc1c(Cl)cccc1NC(=S)NCCc1ccc(S(N)(=O)=O)cc1	Pf growth 96h 10µM
